# Bioassay records deposited in PubChem BioAssay by several laboratories.
# M18AAP inhibitor – PfM18AAP inhibitors, malaria aminopeptidase, primary screen, biochemical, QFRET, recombinant enzyme; M18 aspartyl aminopeptidase (Plasmodium falciparum 3D7); H-Glu-NHMec fluorogenic cleavage; inhibition, % at 7.35 µM; 290,000 compounds, 1.2% hits;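 active means inhibition above the campaign mean inhibition over all tested compounds plus 3 SD, cut at about 28% in these data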;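 further: 0% = plate median of test compound wells and 100% = 2 mM ZnCl2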
# pPAFAH FP inh – pPAFAH enzyme inhibitors, primary screen, biochemical, fluorescence polarization, human; Platelet-activating factor acetylhydrolase (Homo sapiens), Q13093; inhibition, % at 3.39 µM; recombinant pPAFAH, FP-rhodamine probe fluorescence polarization; AID 463082, 2010; 330,000 compounds, 1.5% hits;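 active means inhibition above the mean inhibition across the screen plus 3 SD, cut at about 25% in these data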;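 further: inhibitors block binding of the rhodamine activity-based probe so polarization drops; 0% = enzyme with DMSO and 100% = wells lacking pPAFAH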
# PAFAH1B2 FP inh – PAFAH1B2 enzyme inhibitors, primary screen, biochemical, fluorescence polarization, human; recombinant PAFAH1B2, FP-rhodamine activity probe; inhibition, % at 3.39 µM; 340,000 compounds, 1.2% hits;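 active means inhibition above the mean of all tested compounds plus 3 SD, cut at about 24% in these data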;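 further: 0% = enzyme with DMSO and 100% = wells lacking PAFAH1B2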
# Pemphigus Ab inh – inhibitors of pemphigus antibody binding to DSG3, primary screen, biochemical, bead-based, flow cytometry, scFv-GFP. Desmoglein-3 (Homo sapiens), P32926. DSG3-coupled beads, scFv-anti-DSG3-GFP binding; hits give low values. binding (percent of control), % at 10 µM. 310,000 compounds, 0.48% hits. AID 588358, 2011;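 active means binding more than 3 SD below its plate's average and above zero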;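 further: hits lower antibody fragment binding to DSG3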
# Target sequence (P32926 whole entry, looked up, the tested form may be a part): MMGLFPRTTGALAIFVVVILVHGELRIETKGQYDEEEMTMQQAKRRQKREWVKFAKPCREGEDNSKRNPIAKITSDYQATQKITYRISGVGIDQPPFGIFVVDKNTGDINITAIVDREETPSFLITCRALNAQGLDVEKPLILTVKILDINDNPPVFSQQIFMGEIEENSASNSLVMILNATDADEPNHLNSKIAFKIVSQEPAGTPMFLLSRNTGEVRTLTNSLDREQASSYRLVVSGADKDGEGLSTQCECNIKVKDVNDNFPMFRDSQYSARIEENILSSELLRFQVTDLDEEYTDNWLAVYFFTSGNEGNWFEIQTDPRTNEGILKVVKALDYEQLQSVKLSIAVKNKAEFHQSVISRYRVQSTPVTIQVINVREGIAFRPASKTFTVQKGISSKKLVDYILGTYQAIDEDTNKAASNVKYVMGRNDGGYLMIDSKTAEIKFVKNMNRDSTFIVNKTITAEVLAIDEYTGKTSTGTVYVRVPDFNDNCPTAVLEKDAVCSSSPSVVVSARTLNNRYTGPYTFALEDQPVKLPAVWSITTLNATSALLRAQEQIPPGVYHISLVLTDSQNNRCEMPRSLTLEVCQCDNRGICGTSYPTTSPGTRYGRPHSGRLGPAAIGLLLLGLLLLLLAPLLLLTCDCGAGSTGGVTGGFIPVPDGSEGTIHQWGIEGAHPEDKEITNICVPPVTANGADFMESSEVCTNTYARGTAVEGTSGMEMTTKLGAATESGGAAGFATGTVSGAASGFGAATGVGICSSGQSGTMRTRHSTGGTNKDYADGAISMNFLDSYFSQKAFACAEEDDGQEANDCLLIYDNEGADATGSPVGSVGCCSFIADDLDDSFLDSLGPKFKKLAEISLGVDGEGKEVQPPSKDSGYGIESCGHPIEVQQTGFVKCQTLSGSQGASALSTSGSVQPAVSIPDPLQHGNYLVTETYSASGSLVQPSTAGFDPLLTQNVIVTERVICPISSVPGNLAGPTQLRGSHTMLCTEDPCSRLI
# PAFAH2 inh – PAFAH2 enzyme inhibitors, primary screen, biochemical, fluorescence polarization, human; Platelet-activating factor acetylhydrolase 2, cytoplasmic (Homo sapiens), Q99487; recombinant PAFAH2, FP-rhodamine activity probe; inhibition, % at 3.39 µM; 340,000 compounds, 0.99% hits; AID 492956, 2010;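 active means inhibition above the mean over all tested compounds plus 3 SD, cut at about 30% in these data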;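 further: inhibitors block probe labeling of enzyme so polarization drops; 0% = enzyme with DMSO and 100% = wells lacking PAFAH2 protein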
# PAFAH1B3 inh – PAFAH1B3 enzyme inhibitors, primary screen, biochemical, fluorescence polarization, human. inhibition, % at 3.39 µM. Platelet-activating factor acetylhydrolase IB subunit alpha1 (Homo sapiens), Q15102. recombinant PAFAH1B3, FP-rhodamine probe. 340,000 compounds, 0.28% hits;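 active means inhibition above the screen-wide average of all tested compounds plus 3 SD, cut at about 25% in these data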;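 further: 0% = enzyme with DMSO only and 100% = wells lacking PAFAH1B3 protein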
# Numbers without * were called inactive; / = no result given; ! = not active in a repeat. Rows were chosen to be rich in hits. Some 3.8% of all compounds tested hit in one or more screens of this group.
SMILES,M18AAP inhibitor,pPAFAH FP inh,PAFAH1B2 FP inh,Pemphigus Ab inh,PAFAH2 inh,PAFAH1B3 inh
CC1CCCCC1NC(=O)c1c(O)nc2ccccn2c1=O (centres undefined),/,4.9,-1.0,125.4,3.7,-3.5
CC(=O)Nc1ccc(C(=O)OCc2ccc(F)cc2Cl)cc1,-3.7,4.9,-0.6,94.9,19.2,-4.7
CCOc1ncccc1C(=O)OCC(=O)NC1CCCCC1,/,30.9*,2.9,/,79.4*,8.3
S=C(Nc1ccc(Oc2ccccc2)cc1)N1CCOCC1,3.3,6.9,93.2*,118.2,127.1*,115.1*
CCOc1ccc(Nc2ncnc3c2cnn3-c2ccccc2)cc1,3.9,-0.5,-3.4,47.6*,0.5,-0.5
CC(C)c1nnc(NC(=O)CC23CC4CC(CC(C4)C2)C3)s1,-1.2,-4.2,20.6,109.9,1.4,1.8
CC(C(=O)O)N(C(=O)c1ccccc1)c1ccc(F)cc1 (centres undefined),5.2,5.0,29.0*,104.4,-0.1,9.1
CCN1CCN(c2ccc(S(=O)(=O)N3CCOCC3)cc2N)CC1,/,1.3,2.2,96.8,3.1,2.9
C=C1CCN([C@@H](C)C(=O)OCc2cccc(C)c2)S(=O)(=O)c2ccccc21,/,-1.3,0.7,107.2,10.0,4.1
CCN(C(=O)CSc1nc2ccccc2o1)c1c(N)n(Cc2ccccc2)c(=O)[nH]c1=O,/,28.9*,-1.1,109.2,-7.5,-1.3
COc1ccc(-n2c(=O)c(CCC(=O)NCCc3ccccc3F)nc3ccccc32)cc1,/,-11.2,-19.6,/,-39.5,-31.1
CC1(C)NC(=O)N(CCCOc2ccc(Br)cc2Cl)C1=O,1.7,7.2,6.7,104.0,-1.5,8.7
O=C(CN1C(=O)c2ccccc2C1=O)Nc1cccc2cccnc12,0.1,2.4,-1.5,102.6,-2.0,3.4
COc1ccc(CNC(=O)Cc2ccc(NC(=O)C3=C(C)OCCS3)cc2)cc1,5.2,24.0,-3.2,/,2.0,-1.9
COc1ccc(/C(C)=N/NC(=S)Nc2cc(C)ccc2C)cc1,21.3,4.8,-6.0,100.0,1.8,5.0
CCN(CCO)c1nc(SC)nc2c1sc1nc(-c3ccco3)c3c(c12)CCC3,8.9,31.9*,-0.7,100.9,-0.2,-3.1
COc1cccc(-c2c(-c3cc(OC)cc(OC)c3)n(C)c3ccc(-c4cnc(N5CCOCC5)nc4)cc23)c1,/,5.1,-3.3,96.8,2.4,-2.9
CCCn1nnc(NC(=O)Cc2ccc(Cl)cc2)n1,1.3,1.1,27.3*,100.1,2.1,7.4
CC1=C(C(=O)Nc2ccc(C(=O)NCCCN3CCCCC3C)cc2)SCCO1 (centres undefined),/,/,/,122.0,/,/
Cc1ccc(SCC(=O)OCC(=O)N(C)C2CCS(=O)(=O)C2)cc1C (centres undefined),/,24.6*,3.9,101.0,-11.1,6.8
C[C@H](CO)N1C[C@H](C)[C@H](CN(C)CC2CCCCC2)Oc2ccc(NS(=O)(=O)c3ccc(F)cc3)cc2CC1=O,/,29.9*,3.5,99.5,4.8,10.8
Cc1ccc(Cn2cc(/C=N/Nc3ccc([N+](=O)[O-])cn3)c3ccccc32)cc1,54.1*,8.6,2.3,108.3,3.4,0.6
O=C1C=C(O)c2c(O)cccc2C1=O,/,26.6*,/,/,/,/
CC(CNC(=O)Cn1ccc(N)nc1=O)c1ccccc1 (centres undefined),/,6.4,-0.6,108.4,-4.9,11.8
COc1nc(-c2ccccc2)cc(-c2ccc(OC)c(OC)c2)n1,-1.4,2.6,-3.9,101.7,3.7,-1.5
SMILES,M18AAP inhibitor,pPAFAH FP inh,PAFAH1B2 FP inh,Pemphigus Ab inh,PAFAH2 inh,PAFAH1B3 inh
Cc1nnc(SCC(=O)Nc2ccccc2F)n1-c1ccc(F)cc1,1.4,-1.3,2.5,98.8,-2.9,-2.5
Cc1cc(C)n(-c2ccc(C(=O)OCC(=O)Nc3cc(Cl)ccc3[N+](=O)[O-])cc2)n1,-7.7,4.2,1.1,96.0,2.9,3.7
Cc1cccc(-n2ncc3c2CCCC3NC(=O)Cc2c(C)noc2C)c1C (centres undefined),0.7,-2.7,7.9,108.6,1.3,8.2
CCn1cc(C(=O)NCCC(=O)NC(C)C)c(=O)c2cc3c(cc21)OCO3,4.7,8.2,4.4,109.3,-0.7,2.7
CCOC(=O)c1[nH]c2ccccc2c1NC(=O)c1ccc2c(c1)OCO2,-0.6,8.4,5.2,-8.4*,-1.5,3.6
O=C(NCc1ccco1)c1cc2ccc(O)cc2oc1=O,28.4*,11.3,3.5,/,12.9,8.1
N#CC1=C(c2ccc(-c3ccccc3)cc2)COC1=O,0.1,26.4*,1.6,110.0,2.2,2.5
Cc1ccc(Nc2nc(CSc3n[nH]c(N)n3)cs2)cc1,28.9*,5.6,6.2,101.7,6.8,7.2
CC(C)N(Cc1ccccc1)C(=O)CN1C(=O)COc2ccc(S(=O)(=O)N3CCCCCC3)cc21,4.5,3.1,4.8,/,-1.7,0.1
Cc1cc(C(=O)COC(=O)c2ccc(N)c([N+](=O)[O-])c2)c(C)n1Cc1ccc2c(c1)OCO2,-15.1,2.5,-0.4,86.0,9.9,-4.1
COc1ccc(F)cc1S(=O)(=O)N1CCc2ccccc2C1,/,/,/,98.5,/,/
O=C(COC(=O)c1ccc(OC(F)(F)F)cc1)Nc1ncccn1,/,24.8*,0.5,108.1,14.8,-0.8
O=C(COC(=O)CN1C(=O)C2CCCCC2C1=O)Nc1c(Cl)cccc1Cl (centres undefined),/,0.3,1.9,97.6,3.3,10.6
CCOC(=O)CCCCCC(=O)Nc1ccc2c(c1)C(=O)N([C@H](C)CO)C[C@H](C)[C@@H](CN(C)C(=O)Nc1ccccc1)OCCCC[C@@H](C)O2,/,/,/,103.2,/,/
O=C(CNC(=O)c1ccccc1)N/N=C/c1cc(Br)ccc1O,4.9,9.4,27.3*,103.5,4.4,9.8
CC1CCN(S(=O)(=O)c2ccc(S(=O)(=O)NCC(=O)C(C)(C)C)cc2)CC1,0.5,2.0,26.4*,103.6,-2.3,-0.4
COc1ccc(CNC(=O)Cc2cn(C)c3ccccc23)c(OC)c1,-10.9,-3.4,-1.5,102.1,-1.5,-3.6
O=C(Nc1ccc2c(c1)nc1n2CCN(Cc2ccccc2)C1)NC1CCCCC1,-0.3,7.6,2.9,101.9,-4.9,-4.7
CC(C)(C)c1ccc(N/N=C(\C#N)S(=O)(=O)C(C)(C)C)cc1,0.5,33.5*,14.3,99.5,19.1,11.6
CC1=C/C(=C\c2ccc(Br)o2)C(=O)O1,0.6,3.1,-4.8,83.8,4.2,-2.2
COc1cc(C2C(C#N)=C(N)OC3=C2C(=O)CC(C)(C)C3)c([N+](=O)[O-])cc1OC (centres undefined),21.2,11.9,5.0,103.8,17.6,14.1
COc1ccc(OC)c(Nc2nc(-c3sc(C)nc3C)cs2)c1,9.2,32.6*,1.7,/,6.5,5.5
COc1ccc(NC(=O)CSc2nc3sc(C)cc3c(=O)n2C)c(OC)c1,-15.8,-0.6,6.0,94.1,-4.4,6.0
